Outcome and AC50 data for ten compounds are collected here from PubChem BioAssay (EPA / NIEHS).

Activity calls are given as the source filed them. The calls were made as follows: active = hit-call score of the fitted dose curve at least 0.9, where 1 is the maximum; inactive = score below 0.9.

Usually AC50 stands for the midpoint of the concentration-response curve, whichever way the signal moves.

A short description of the test: CEETOX_H295R_ESTRADIOL: CeeTox H295R High-throughput Steroidogenesis Assay for Estradiol (AID 2283440).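 Also: estradiol secreted into medium quantified by LC-MS/MS after dansyl derivatisation.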 As to conditions: actives raise or lower the signal. Here is the method: CEETOX_H295R is a cell-based, multiplexed-readout assay that uses H295R, a human adrenal gland cell line, with measurements taken at 48 hours after chemical dosing in a 96-well plate.CEETOX_H295R_ESTRADIOL is one of 23 assay component(s) measured or calculated from the CEETOX_H295R assay. It is designed to make measurements of hormone induction, a form of inducible reporter, as detected with absorbance signals by HPLC-MS-MS technology.Data from the assay component CEETOX_H295R_ESTRADIOL was analyzed into 1 assay endpoint. This assay endpoint, CEETOX_H295R_ESTRADIOL, was analyzed with bidirectional fitting relative to DMSO as the negative control and baseline of activity. […] To generalize the intended target to other relatable targets, this assay endpoint is annotated to the steroid hormone intended target family, where the subfamily is estrogens.
Cell culture and media preparation procedures were conducted in accordance with OECD Test No. 456 guidelines, with minor modifications. H295R cells (ATCC CRL-2128) were expanded for 5 passages and frozen in batches in liquid nitrogen. Prior to the steroidogenesis assay, H295R cells were thawed and passed at least 4 times. The maximum passage was 10. Cells were maintained in a 1:1 mixture of DMEM/F12 supplemented with 5ml/L ITS+ Premix (BD Bioscience) and 12.5 ml/L Nu-Serum (BD Bioscience). After seeding cells into 96-well plates at 50-60% confluency, cells were allowed to adhere overnight. Prior to chemical testing, culture medium was replaced with 175 uL medium containing 10 uM forskolin to stimulate steroidogenesis for 48 hours. Following prestimulation, forskolin medium was replaced with medium containing test chemical solubilized in DMSO (ensuring a final concentration of 0.1% DMSO). Test chemicals were incubated for 48 hours, then the medium was removed and split into 2 vials containing approximately 75uL each, and stored at -80 C prior to hormone analysis. For steroid quantification, media samples were shipped to OpAns, LLC (Durham, NC) on dry ice, and samples were thawed to room temperature prior to liquid-liquid extraction. Steroid hormones were extracted from media samples using methyl tertbutyl ether (MTBE). An extra derivatization with dansyl chloride was included for estrogen (estrone and estradiol) detection only. Steroid hormones were separated by HPLC, eluted using a reverse phase C18 gradient with electrospray positive ionization, followed by quantification by tandem mass spectrometry (MS/MS). Data were acquired on a MassHunter Workstation Acquisition version B03.01 (Agilent Technologies, Inc.) and processed using MassHunter Quantitative Analysis for QQQ. Accuracy was determined for each hormone analyte from 3 standards to determine upper and lower limits of quantification (ULOQ and LLOQ, respectively) using a 7-point standard curve. Precision and accuracy of the extraction and quantification methods were calculated as the percent relative standard deviation (%RSD) of the spiked standards and percent spiked standard recovered, respectively. […] Test medium was removed following chemical exposure, and cell viability was evaluated in the same wells by MTT. MTT procedures were as follows: after removal of test medium, 500 uL of 0.5 mg/ml of 3-[4,5-dimethylthiazol-2-y]2,5-diphenyltetrazoliumbromide solution was added to the cells. Following a 4-hour incubation at 37 C and 5% CO2 to allow formazan-crystal formation, the MTT solution was removed and blue formazan salt crystals were solubilized using 500uL anhydrous isopropanol with shaking for 20 minutes. Absorbance was read at 570 and 650nm using a Packard Fusion microplate reader. Background correction of absorbance units was used to determine percent change relative to controls. […] When a test chemical reduced cell viability to 20% - 70%, the test chemical was diluted 10-fold and re-evaluated, but if cell viability was <20%, then the test chemical was diluted 100-fold and re-evaluated. […]
In the case of `CCCCCCCCCCCCN1CCOCC1`, the call was inactive.

Consider `c1ccc(OCCOc2ccccc2)cc1`, for which the call was inactive. `CCCCCC(=O)O[C@]1(C(C)=O)CC[C@H]2[C@@H]3CCC4=CC(=O)CC[C@]4(C)[C@H]3CC[C@@]21C`: the AC50 is 13.4 µM (active). For the compound `OCC=Cc1ccccc1`, the call was inactive. Same read-out and setting: under `COc1ccc2[nH]cc(CCNC(C)=O)c2c1` stands “inactive”; under `OCCCO`, “inactive”. The same measure, in the same setting: next, `O=C(OCc1ccccc1)c1ccccc1O`: “inactive”. Same read-out and setting: next, `CC(=O)C1=C(C)[C@@H]2C[C@@]3(C1)[C@H](C)CC[C@H]3C2(C)C`: “inactive”; `CC(=O)c1ccc2ccccc2c1`: “inactive”. Regarding `CCCc1ccc(O)cc1`, the compound was classed as inactive.
